# Source: PubChem BioAssay (National Center for Advancing Translational Sciences (NCATS))
# FLuc modulator: inhibits or activates purified firefly luciferase, miR-21 counter-screen; P08659; purified FLuc, Km substrates, luminescence inhibition; Potency, µM (doses to about 57.5 µM), inactives show at the highest dose activity change, negative = inhibition, usual class: inhibitors; actives 6.9% (n = 360,000); AID 588342;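 further: plate controls were vehicle for no effect and reference inhibitor for full effect; nearly all actives have a fitted effect of over 55% in size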
# Target sequence (P08659 whole entry, looked up): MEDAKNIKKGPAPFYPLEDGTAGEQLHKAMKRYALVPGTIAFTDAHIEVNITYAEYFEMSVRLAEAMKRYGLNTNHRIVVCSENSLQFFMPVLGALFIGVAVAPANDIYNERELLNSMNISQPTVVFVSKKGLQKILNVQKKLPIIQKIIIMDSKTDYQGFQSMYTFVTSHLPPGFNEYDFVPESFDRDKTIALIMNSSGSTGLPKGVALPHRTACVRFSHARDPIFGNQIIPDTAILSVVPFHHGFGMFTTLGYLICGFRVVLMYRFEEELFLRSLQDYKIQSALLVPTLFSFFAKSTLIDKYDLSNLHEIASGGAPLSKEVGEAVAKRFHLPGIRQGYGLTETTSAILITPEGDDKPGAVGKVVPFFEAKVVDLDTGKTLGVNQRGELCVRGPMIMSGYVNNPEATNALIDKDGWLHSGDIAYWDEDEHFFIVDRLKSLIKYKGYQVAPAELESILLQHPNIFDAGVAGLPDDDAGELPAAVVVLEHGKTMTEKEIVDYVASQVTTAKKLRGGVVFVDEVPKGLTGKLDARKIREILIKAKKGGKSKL
#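 Biochemical qHTS of compounds, final roughly 60 µM downward over six points, against 10 nM purified firefly luciferase using Km concentrations of substrates (10 uM D-luciferin, 10 uM ATP) in Tris acetate pH 7.5 buffer; luminescence output.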
# Rab9 prom act: activates the Rab9 promoter | Potency, µM (doses to about 9.22 µM), without a hit: at the highest dose activation, negative = inhibition, usual class: activators | Huh7 Rab9 promoter-luciferase reporter, luminescence, 24 h | actives 2.8% (n = 320,000); further: % of control where 0% means no effect; nearly all actives have a fitted effect of over 60% in size
#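 Promoter activation is measured as luciferase luminescence in Huh7 cells stably transfected with a Rab9 promoter–luciferase construct, following 24 h compound exposure at 37 °C and 10 min reagent incubation at ambient temperature.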
# SMN2 splice enh: increases expression of the SMN2 splice variant; Potency, µM (highest dose often 46.1 µM), inactives show at the top dose activity change, positive = activation, most hits filed as activators; actives 2.8% (n = 210,000); HEK293 SMN2-luciferase splicing reporter, luminescence, 30-36 h; AID 1458; further: % of control where 0% means no effect; nearly all actives have a fitted effect of over 55% in size
#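 HEK293 cells carry an SMN2 minigene-luciferase reporter in which exon 7 inclusion puts luciferase in frame. Cells were seeded at 2000 cells/well, attached for 10-12 hours, then exposed to compounds for 30-36 hours at 37C before ONE-Glo luminescence.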
# Luc counter: blocks Kinase-Glo luciferase, a counter-screen artifact; Q27757; Kinase-Glo luciferase, ATP luminescence, 8 min; Potency, µM (titrated, usually from 38.3 µM), without a hit: top-dose activity change, negative = inhibition, usual class: inhibitors; actives 0.28% (n = 200,000); further: on the % scale 0 is the no-effect control and ±100 the full control effect; nearly all actives have a fitted effect of over 60% in size
#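 Luminescence was the read-out, taken after 8-minute incubation at ambient temperature. Luciferase turned over luciferin with 10 uM ATP in imidazole pH 7.2 buffer containing KCl, MgCl2, Tween 20 and BSA.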
# NPC1 promoter act: NPC1 promoter activation | Huh7 NPC1 promoter luciferase reporter, 24 h | Potency, µM (top dose mostly 9.22 µM), for inactives: at the highest dose activation, usual class: activators | actives 2.4% (n = 320,000); further: % of control where 0% means no effect; nearly all actives have a fitted effect of over 60% in size
#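 Stable NPC1-promoter luciferase Huh7 line; cpd (DMSO) 24 h, 37 °C, 5% CO2; Amplite luciferase reagent 10 min RT; luminescence readout. qHTS format.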
# ELG1 genotox: inducers of genotoxicity in HEK293T ELG1-luciferase cells. HEK293T ELG1-luciferase reporter, luminescence, 16 h. Potency, µM (highest dose often 46 µM), for the others: top-dose activity change, positive = activation, hits mostly activators. actives 1.3% (n = 330,000). AID 504466; further: % of control where 0% means no effect; nearly all actives have a fitted effect of over 60% in size
#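 Quantitative HTS format in 1536-well plates. HEK293T ELG1-luciferase reporter cells receive test compound and are incubated 16 hr at 37 °C, 5% CO2; ONE-Glo added, 30 min room temperature, then luminescence read.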
# Starred values were filed as active, the others as inactive; ? = inconclusive; / = no result given; [ ] = another dose, or the depositor's remark. Rows were chosen to be rich in hits. Some 7.5% of all compounds tested hit in one or more screens of this group. The call rests on the fitted dose curve; in most records, active means well fitted curve in the direction sought with a large enough effect; inconclusive means small, poorly fitted or top-dose-only effect, or another doubt; inactive means no such curve, though single readings can be large; an effect the other way counts as inactive or inconclusive. Potency means the concentration at half of the fitted maximal effect.
SMILES,FLuc modulator,Rab9 prom act,SMN2 splice enh,Luc counter,NPC1 promoter act,ELG1 genotox
Cc1ccc2nc(NC(=O)COC(=O)c3cccnc3)sc2c1,/,/,/,/,/,20%
O=C(Cc1ccccc1F)Nc1nc(-c2cccs2)cs1,11µM*,?,-13%,-3%,?,?
CSc1cccc(NC(=O)N2CCc3ccc(NC(=O)c4ccccn4)cc3C2)c1,8.5µM*,4µM*,/,/,2.5µM*,-7%
O=C1NC2(CCCCC2)C(=O)N1/N=C/c1ccc(O)cc1O,17µM*,0%,-4%,-6%,0%,-2%
Cc1cc(S(=O)(=O)N2CCCC(C(=O)Nc3ccc(C(=O)O)cc3)C2)ccc1Cl (stereo unspecified),-1%,0%,-3%,1%,-1%,0%
CC1CCC2(CC1)NC(=O)N(CC(=O)Nc1ccc(F)cc1)C2=O (stereo unspecified),2%,-6%,/,/,-2%,0%
Cc1nnc(SCC(=O)Nc2sc3c(c2C(N)=O)CCC(C)C3)[nH]c1=O (stereo unspecified),?,2%,/,/,-1%,-2%
CCOC(=O)c1csc(NC(=O)c2ccccc2)n1,12µM*,1.8µM*,11µM*,-4%,3.2µM*,8.2µM*
COc1ccccc1NC(=S)N(Cc1ccco1)Cc1cc2cc(C)ccc2[nH]c1=O,1%,-20%,-8%[1.84 µM],-2%,-15%,-4%
Cc1ccccc1Nc1c(-c2c[nH]c3ccccc23)nc2ccc(Cl)cn12,-9%,/,18%,/,/,/
c1ccc(CN2CCN(c3cnc4ccccc4n3)CC2)cc1,19µM*,?,/,/,?,?
COc1ccc(CNC(=O)c2cc(-c3ccc(C)c(C)c3)n[nH]2)cc1,11µM*,/,/,/,/,/
COc1ccc(NC(=O)c2sc3nc4c(cc3c2N)CCCCCC4)cc1OC,-2%,/,1%,/,/,/
O=C1CC(C(=O)O)S/C(=N\N=C\c2ccc(Br)cc2)N1 (stereo unspecified),17µM*,0%,/,/,-1%,0%
OCC1CCCN(C(=S)Nc2ccc(OC(F)F)cc2)C1 (stereo unspecified),17µM*,29%,/,/,26%,?
O=C(O)/C=C(/C(=O)O)[C@]12CCN3CC4=CCO[C@@H]5CC(=O)N[C@@H]1C5[C@H]4C[C@H]32 (stereo partly specified),/,/,-3%[9.22 µM],-1%[7.66 µM],/,/
CC1(C)NC(=O)N(CCOCCOc2ccccc2-c2ccccc2)C1=O,7%,-1%,-9%,1%,-1%,-2%
O=C(O)c1cccc(Nc2ccc([N+](=O)[O-])cn2)c1,?,7%,/,/,1%,0%
COC(=O)Cn1c(C(O)c2ccccc2)nc2ccccc21 (stereo unspecified),-1%,-5%,/,/,-2%,3%
Cn1/c(=N\NC(=O)c2ccccc2Cl)sc2ccccc21,17µM*,?,?,3%,?,-3%
c1ccc(-c2cnnc(N3CCCCC3)n2)cc1,11µM*,1.4µM*,29%,-4%,2.5µM*,?
CCOC(=O)Cn1nnc(-c2ccc(SC)cc2)n1,12µM*,-3%,5%,1%,-2%,3%
Cc1nn(C)cc1/C=N/NC(=S)Nc1ccccc1,5.4µM*,2µM*,26%,-14%,?,17%
O=C(NCc1ccccc1Br)c1ccc2c(c1)OCCO2,?,22%,/,/,13%,14%
CC(=O)c1ccc(NC(=O)CN2C(=O)CCc3ccccc32)cc1,6µM*,/,/,/,/,/
SMILES,FLuc modulator,Rab9 prom act,SMN2 splice enh,Luc counter,NPC1 promoter act,ELG1 genotox
CC(C)OC(=O)C1CC(C)(O)C(=O)C(C(=O)OC(C)C)C1c1ccc([N+](=O)[O-])cc1 (stereo unspecified),-1%,7%,-63%,5%,1%,-22%
O=C(NCc1ccccc1)c1noc2c1CCCC2,-18%,21%,/,0%,20%,?
Cc1cccc2nc(COc3ccc(-c4ccccc4)cc3)cn12,11µM*,?,/,-29%,26%,10%
CCOC(=O)CNC(=O)CSc1nnc(NC(=O)c2ccccc2Cl)s1,11µM*,?,?,-8%,24%,?
Cc1[nH]c2ccccc2c1CCN(Cc1cccnc1)C(=S)NC(C)(C)C,0%,-11%,/,/,1%,-1%
CCc1ccc(C2=NN(S(C)(=O)=O)C(c3cccs3)C2)cc1 (stereo unspecified),2.4µM*,1.6µM*,10µM*,13µM*,1µM*,3.3µM*
c1ccc(CN=C2NN=C(c3cc4ccccc4o3)CS2)cc1,17µM*,18%,18%,5%,18%,1%
CCOc1ccc(OCC)c(Nc2cc(C)nc3ncnn23)c1,-1%,-5%,11µM*,2%,-9%,21µM*
Cc1cc(O)c(/C=N/Nc2ccc(F)cc2)c(=O)o1,13µM*,-5%,-36%,-2%,3%,8%
Cc1c(/C=N/NC(=O)c2cc(=O)[nH]c(=O)[nH]2)c2ccccn2c1C(=O)c1ccccc1,24µM*,-2%,-16%,-5%,0%,-2%
CCSc1nnc(NC(=O)c2cccs2)s1,19µM*,?,22%,-10%,?,-15%
COc1ccc(-c2nc3ccc([N+](=O)[O-])cc3o2)cc1,0.76µM*,1.1µM*,11µM*,-6%,1.6µM*,6.5µM*
CSc1ccccc1C(=O)Nc1cc(C)cc(C)c1,?,-2%,-19%,-11%,-1%,0%
COc1ccc2nc(SCc3cccc(C)c3)nc(C)c2c1,11µM*,4µM*,20µM*,3%,?,?
Cc1ccc(NC(=O)N2CCC(C(=O)c3ccc(F)cc3)CC2)cc1,-16%,0%,/,/,0%,-10%
CCc1nnc(NC(=O)c2ccc(OC)cc2)s1,4.8µM*,0.32µM*,3.2µM*,-4%,0.71µM*,-9%
Cc1cc(N/N=C/c2ccc(Cl)cc2Cl)nc(NCc2ccccc2)n1,?,-10%,-49%,-4%,-9%,-9%
COc1ccc(C(=O)c2ccc([N+](=O)[O-])cc2)cc1S(=O)(=O)N1CCC(C(=O)O)CC1,2%,2%,/,/,1%,-5%
CSc1ccccc1C(=O)Nc1ccc(C)c(C)c1,15µM*,?,?,-7%,?,?
COc1ccc(NC(=O)Cn2c(SCc3ccc(F)cc3)nc3cccnc32)cc1OC,2.7µM*,/,/,/,/,/
COc1ccc(NC(=O)c2sc3nc4c(cc3c2N)CCCCCC4)cc1Cl,4%,/,-2%,/,/,/
O=C(/C=C/c1ccc(Cl)cc1)Nc1nccs1,1.3µM*,0.32µM*,4µM*,-8%,0.63µM*,?
CCn1ccc(C(=O)NC2CCCC2)n1,1%,8%,/,/,2%,7%
Cc1ccc(-c2nc3cc(Cl)ccc3o2)cc1NC(=O)COc1ccc(F)cc1,-9%,/,/,/,/,/
Cc1cc(N2CCOCC2)nc2ccc(NC(=O)CCC(=O)N3CCCCC3)cc12,?,4µM*,8.9µM*,0%,?,?
Cc1cccc(NC(=S)NC(=O)c2ccc(Br)o2)c1C,?,1%,5%,0%,7%,8%
